Rows were chosen to be rich in hits. Some 2.5% of all compounds tested hit in one or more screens of this group.
HTT-AS promoter = Primary qHTS for Identification of Small Molecule Activators of Huntingtin-Antisense Promoter Activity. AID 1508624, 2021. Potency, µM (doses to about 57.5 µM), most hits filed as activators. HEK293 HTT-AS promoter firefly luciferase reporter, 24 h; response scale: percent change from vehicle, -100% = no light. 0.24% of 48,000 active; also: nearly all actives have a fitted effect of over 55% in size
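HEK293 Fluc reporter, 2,500 cells/well, 24 h pre-culture; cpds up to 57.5 uM final, 24 h 37 degrees C; Dual-Glo, 10 min RT; normalized vehicle = 0%, zero RLU = -100%.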
PTAP-TSG101 blk = qHTS Validation Assay for Inhibitors of HIV-1 Budding by Blocking the Interaction of PTAP/TSG101: Sytravon Library Screen; 44,000 tested, under 10 active; Potency, µM (top dose mostly 115 µM), usual class: inhibitors; AID 1347069, 2019; Fluorescence polarization, FITC-PTAP peptide/Tsg101, 20 min; Tumor susceptibility gene 101 protein (Homo sapiens), Q99816
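FITC-labeled PTAP peptide (50 nM final) binding to Tsg101 binding domain (10 uM final) read by fluorescence polarization after 20 min at r.t. in HEPES pH 7.5 buffer. Actives by CRC class, <25 µM.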
SKOV3 invasion = Primary qHTS assay for Inhibitors of ovarian cancer metastasis using an organotypic tumor microenvironment (TME) model. Potency, µM (titrated, usually from 45.8 µM), usual class: inhibitors. SKOV3ip1-GFP adhesion/invasion on 3D omental model, fluorescence. AID 1963576, 2024. 0.1% of 46,000 active; also: nearly all actives have a fitted effect of over 65% in size
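Adhesion/invasion was scored as fixed GFP-labeled SKOV3ip1 cell counts (488/509 nm), normalized to DMSO and tomatine controls. Cancer cells in serum-free medium, with four compound doses (0.36-46 umol/L), sat 2 hr at RT then 16 hr at 37 C on a 48 hr fibroblast/mesothelial/ECM culture.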
NTMT1 inh = Primary qHTS for Inhibitors of N-terminal methyltransferase 1 (NTMT1): MTaseGlo Assay. N-terminal Xaa-Pro-Lys N-methyltransferase 1 (Homo sapiens), Q9BV86. NTMT1 MTase-Glo SAH luminescence, purified enzyme. Potency, µM (titrated, usually from 114 µM), usual class: inhibitors. 2.5% of 59,000 active; also: nearly all actives have a fitted effect of over 65% in size
Target sequence (Q9BV86 whole entry, looked up): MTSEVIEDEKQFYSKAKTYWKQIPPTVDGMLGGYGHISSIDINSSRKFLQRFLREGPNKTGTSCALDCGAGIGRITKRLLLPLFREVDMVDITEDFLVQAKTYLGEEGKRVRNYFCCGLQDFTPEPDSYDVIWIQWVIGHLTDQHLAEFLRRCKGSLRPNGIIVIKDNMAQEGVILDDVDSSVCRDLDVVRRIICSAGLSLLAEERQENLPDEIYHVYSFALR
GALK inh = qHTS Assay for Inhibitors of Human Galactokinase (GALK): NCGC Sytravon Library Screen; P51570; recombinant GALK, Kinase-Glo ATP luminescence, 1 h; AID 1347072, 2019; 44,000 tested, under 10 active; Potency, µM (top dose mostly 57.5 µM), hits mostly inhibitors
Target sequence (P51570 whole entry, looked up): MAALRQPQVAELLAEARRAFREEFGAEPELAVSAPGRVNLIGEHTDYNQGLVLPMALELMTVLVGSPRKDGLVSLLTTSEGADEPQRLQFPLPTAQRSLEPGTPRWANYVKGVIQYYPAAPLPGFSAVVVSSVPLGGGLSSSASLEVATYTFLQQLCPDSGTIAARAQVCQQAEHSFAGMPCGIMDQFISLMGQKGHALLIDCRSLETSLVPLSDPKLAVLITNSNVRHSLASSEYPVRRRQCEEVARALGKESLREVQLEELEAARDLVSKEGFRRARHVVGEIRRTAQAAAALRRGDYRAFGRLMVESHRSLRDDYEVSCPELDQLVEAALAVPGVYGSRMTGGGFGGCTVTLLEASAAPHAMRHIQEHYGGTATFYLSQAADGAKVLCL
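Luminescent ATP-depletion readout (Kinase-Glo Plus) after 1 h room-temperature incubation of human GALK (5 nM) with galactose 100 µM and ATP 35 µM, pH 8.0 HEPES/Mg2+ buffer; compounds tested in qHTS format.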
HTT promoter inh = Primary qHTS for Identification of Small Molecule Inhibitors of Huntingtin Promoter Activity; HEK293 HTT promoter firefly luciferase reporter, 24 h; Potency, µM (doses to about 57.5 µM), actives largely listed as inhibitors; 0.93% of 48,000 active; AID 1508623, 2021; also: nearly all actives have a fitted effect of over 50% in size
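Firefly luciferase readout (Dual-Glo, 10 min RT) after 24 h, 37 °C compound exposure (final up to 57.5 uM) of HEK293 reporter cells cultured 24 h beforehand; PTC124 at 50 uM final as control inhibitor; activity scaled vehicle 0%, zero RLU -100%.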
Of the large screens only hits and unclear results are named; the others gave an inactive call; ! = not confirmed by another sample. Calls follow the shape of the dose curve; as a rule, active = well fitted curve in the direction sought with a large enough effect; inconclusive = small, poorly fitted or top-dose-only effect, or another doubt; inactive = no such curve, though single readings can be large; an effect the other way counts as inactive or inconclusive.

COc1ccc(-c2cnc(-c3cccc4c3-c3ccccc3C4=O)o2)cc1	none (no result: HTT-AS promoter, PTAP-TSG101 blk, SKOV3 invasion, GALK inh, HTT promoter inh)
Cc1ccc(N2C(=O)CSC23C(=O)N(CC(=O)NCc2ccccc2)c2ccccc23)cc1 (configuration not stated)	none
C#C[C@]1(O)CC[C@H]2[C@@H]3[C@H](C)CC4=C(CCC(=O)C4)[C@H]3CC[C@@]21C	NTMT1 inh 25µM! (no result: PTAP-TSG101 blk, SKOV3 invasion, GALK inh)
Cc1c(C)n(Cc2ccccc2)c2ccc(C(=O)NCCc3ccccc3Cl)cc12	none
Cc1ccc(Cl)cc1N1CCN(CCNC(=O)Nc2ccccc2Cl)CC1	NTMT1 inh 89µM, HTT promoter inh inconclusive
CC(C)OC(=O)OCOP(=O)(COC(C)Cn1cnc2c(N)ncnc21)OCOC(=O)OC(C)C (configuration not stated)	none (no result: HTT-AS promoter, PTAP-TSG101 blk, SKOV3 invasion, GALK inh, HTT promoter inh)
O=C(c1ccccc1F)N1c2nc(-c3ccco3)nn2C2(CCCCC2)[C@@H]2CCCC[C@@H]21	NTMT1 inh 50µM
O=C1CCCC2=C1C(c1[nH]ncc1Cl)N=C(Nc1ccccc1)N2 (configuration not stated)	none (no result: HTT-AS promoter, PTAP-TSG101 blk, SKOV3 invasion, GALK inh, HTT promoter inh)
COc1cc(-c2cc3n(C)c(C)c(CCC(=O)NC4CCCCC4)c(=O)n3n2)cc(OC)c1OC	none
Oc1cccc(-c2nc(N3CCOCC3)c3oc4ncccc4c3n2)c1	NTMT1 inh inconclusive, HTT promoter inh inconclusive (no result: PTAP-TSG101 blk, GALK inh)
CC1CC(O)C2(OC1=O)OC1C(O)C3C4CCC5CC(OC6OC(CO)C(O)C(O)C6OC6OC(C)C(O)C(O)C6O)CCC5(C)C4CCC3(C)C1C2C (configuration not stated)	none (no result: HTT-AS promoter, PTAP-TSG101 blk, SKOV3 invasion, GALK inh, HTT promoter inh)
CCCCOc1ccc(C(=O)Nc2ccc3c(c2)N(C(C)=O)CCC3)cc1	HTT promoter inh 4.47µM
CCOC(=O)c1ccc2ncc(C(=O)OCC)c(NCCc3ccc(OC)c(OC)c3)c2c1	none
O=C(Nc1ccc(-c2cccnc2)nc1)c1cccs1	none (no result: HTT-AS promoter, PTAP-TSG101 blk, SKOV3 invasion, GALK inh, HTT promoter inh)
CC(C)c1cc(-c2n[nH]c(=O)n2-c2ccc3c(ccn3C)c2)c(O)cc1O	NTMT1 inh 28.2µM!, HTT promoter inh inconclusive (no result: PTAP-TSG101 blk, GALK inh)
Cc1cccc(C=NNc2cc(N3CCOCC3)nc(OCCc3ccccn3)n2)c1	NTMT1 inh 22µM, HTT promoter inh inconclusive (no result: PTAP-TSG101 blk, GALK inh)
O=C(CN1C(=O)C2(SCC(=O)N2c2ccccc2)c2ccccc21)NCc1ccccc1 (configuration not stated)	NTMT1 inh 89µM
COc1ccc2oc(=O)c(C(=O)Nc3cccc(C(=O)O)c3)cc2c1	HTT-AS promoter inconclusive, HTT promoter inh 3.98µM
COc1cccc(N2CCN(C(=O)c3ccc(NC(=O)c4nsc5ccccc45)cc3)CC2)c1	HTT promoter inh 14µM
COc1ccc(N2CCN(C(=O)c3ccc(NC(=O)c4nsc5ccccc45)cc3)CC2)cc1	HTT-AS promoter inconclusive, NTMT1 inh inconclusive, HTT promoter inh inconclusive
O=C(O)c1cccc(-c2ccc(-c3cn(C(=O)N4CCCCC4Cc4ccccc4)nn3)cc2)c1 (configuration not stated)	none (no result: HTT-AS promoter, PTAP-TSG101 blk, SKOV3 invasion, GALK inh, HTT promoter inh)
CC(=O)Nc1cc(-c2nc3ccccc3s2)ccc1C	HTT-AS promoter 6.31µM
Cc1cccc(-c2ccc(=O)n(CC(=O)NCCc3ccccc3)n2)c1	none (no result: HTT-AS promoter, PTAP-TSG101 blk, SKOV3 invasion, GALK inh, HTT promoter inh)
Cc1ccc(Cc2c(C)nc3c(-c4ccccc4)c(C)[nH]n3c2=O)cc1	HTT promoter inh inconclusive
O=C(O)c1ccc(Nc2nc3ccccc3n3cnnc23)cc1	HTT-AS promoter inconclusive, NTMT1 inh 12.6µM
CCS(=O)(=O)N1CCC(C(=O)Nc2ccc(S(=O)(=O)Nc3nccs3)cc2)CC1	none (no result: HTT-AS promoter, PTAP-TSG101 blk, SKOV3 invasion, GALK inh, HTT promoter inh)
Cc1cc(C)cc(NC(=O)Cn2c(=O)oc3cc(S(=O)(=O)N4CCCC4)ccc32)c1	HTT promoter inh inconclusive
CCC(=O)N1CCc2cc(Br)cc(S(=O)(=O)N3CCCC(C(=O)Nc4ccc(OC)cc4OC)C3)c21 (configuration not stated)	NTMT1 inh 89µM
CCC(=O)N1CCc2cc(Br)cc(S(=O)(=O)N3CCCC(C(=O)N(C)c4ccc(Br)cc4)C3)c21 (configuration not stated)	NTMT1 inh 89µM
COc1cccc(CNC(=O)c2cccc(NC(=O)c3nsc4ccccc34)c2)c1	HTT-AS promoter inconclusive
O=C(Nc1ccccc1F)c1ccc2c(Cl)c3c(nc2c1)CCC3	NTMT1 inh 25µM, HTT promoter inh 13µM
C[C@@H](NC(=O)[C@H](O)c1cc(F)cc(F)c1)C(=O)N[C@@H]1C(=O)N(C)c2ccccc2-c2ccccc21	none (no result: HTT-AS promoter, PTAP-TSG101 blk, SKOV3 invasion, GALK inh, HTT promoter inh)
Cc1ccc(/C=C/c2onc(C)c2S(=O)(=O)N2CCC(C(=O)N3CCC(N(C)C(C)C)CC3)CC2)cc1	SKOV3 invasion inconclusive, NTMT1 inh 79µM
O=S(=O)(Nc1ccc(C2CCNCC2)cc1)c1ccc(NCc2cccc(Cl)c2O)cc1	NTMT1 inh 22µM (no result: HTT-AS promoter, PTAP-TSG101 blk, SKOV3 invasion, GALK inh, HTT promoter inh)
Cc1csc(NC(=O)c2sc3nc4c(c(C(F)(F)F)c3c2N)CCC4)n1	NTMT1 inh 27.1µM!, HTT promoter inh inconclusive (no result: PTAP-TSG101 blk, GALK inh)
COc1ccc2nc3n[nH]c(C)c3c(NCCOCCO)c2c1	NTMT1 inh 20µM! (no result: HTT-AS promoter, PTAP-TSG101 blk, SKOV3 invasion, GALK inh, HTT promoter inh)

Assay outcomes from PubChem BioAssay.
